Measured values taken from PubChem BioAssay (Tox21).
Values joined by “and” are separate entries in the source; they are usually repeats but may differ in a detail not shown here. Identical values can stand only once. Records with an inconclusive call do not appear. More than one record can exist for a structure, and the calls need not agree. Active and inactive are the calls of the source. Unless noted, calls come from the whole dose curve.

Columns and labels:
[1] = qHTS assay to identify small molecule agonists of the sonic hedgehog signaling (Shh) pathway (AID 1259368);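 note: NIH/3T3-derived 3T3Gli1-Luc cells carrying a stable Gli1-driven firefly luciferase reporter; series mostly up to about 92 µM; nearly all actives have a fitted effect of over 15% in size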
In short: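 Stable NIH/3T3 Gli1-Luc reporter clone; 24 hr cpd exposure after a 4 hr settling period; luminescence endpoint.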

[2] = qHTS assay to identify small molecule antagonists of the sonic hedgehog signaling (Shh) pathway (AID 1259369); note: nearly all actives have a fitted effect of over 45% in size; note: potency is the fitted concentration of half-maximal effect
In short: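 Gli1 transcriptional reporter (firefly Luc) in NIH/3T3 background, conditioned-medium activated. 24hr exposure, luminescence endpoint.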

[3] = target: Estrogen receptor beta (Homo sapiens) (UniProt Q92731); assay: qHTS assay to identify small molecule agonists of the estrogen receptor beta (ER-beta) signaling pathway (AID 1259377; active = well fitted activation curve with a large enough effect in the signal ratio in the repeat runs, not every such curve was filed as active; the % refers to the signal ratio)
In short: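 ER-beta-UAS-bla HEK293T (GripTite) cells carrying a UAS-driven beta-lactamase reporter, in medium with 2% charcoal-stripped FBS, were exposed to compounds for 16 hr at 37C; LiveBLAzer B/G FRET substrate was then added and fluorescence read after 2 hours at room temperature.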

[4] = target: Estrogen receptor beta (Homo sapiens) (UniProt Q92731); assay: qHTS assay to identify small molecule antagonists of the estrogen receptor beta (ER-beta) signaling pathway (AID 1259378; active = well fitted inhibition curve with a large enough effect in the signal ratio in the repeat runs, not every such curve was filed as active; the % refers to the signal ratio)
In short: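 Antagonist mode: compounds added to beta-lactamase reporter HEK293T ER-beta-UAS cells stimulated with E2 (1nM final), 16 hr at 37C. LiveBLAzer B/G FRET substrate, 2 hours room temperature, fluorescence read-out.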

[5] = qHTS assay to identify small molecule agonists of the androgen receptor (AR) signaling pathway in the presence of an antagonist - cell viability counter screen (AID 1259379; active = well fitted curve in the direction sought with a large enough effect in the repeat runs; an effect the other way counts as inactive or inconclusive;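 note: MDA-kb2 human breast cancer cells carrying an MMTV luciferase reporter; series mostly up to about 92 µM; nearly all actives have a fitted effect of over 25% in size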)
In short: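 Counter screen for cell viability run in parallel with the AR agonist-mode luciferase assay. MDA-kb2 cells were co-treated with nilutamide (3.0uM final) and compounds, then incubated 16 hr at 37C, and CellTiter-Fluor fluorescence was measured.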

[6] = qHTS assay to identify small molecule agonists of the estrogen receptor beta (ER-beta) signaling pathway - cell viability counter screen (AID 1259380; active = well fitted curve in the direction sought with a large enough effect in the repeat runs; an effect the other way counts as inactive or inconclusive; note: nearly all actives have a fitted effect of over 30% in size)
In short: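 In this qHTS counter screen, HEK293T cells carrying an ER-beta/UAS beta-lactamase reporter, grown in 2% charcoal-stripped FBS, received compound for 16 hr; ATP-based CellTiter-Glo luminescence was then read after 30 min at room temperature.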

[7] = qHTS assay to identify small molecule antagonists of the estrogen receptor beta (ER-beta) signaling pathway - cell viability counter screen (AID 1259382; active = well fitted curve in the direction sought with a large enough effect in the repeat runs; an effect the other way counts as inactive or inconclusive; note: series mostly up to about 92 µM; nearly all actives have a fitted effect of over 55% in size)
In short: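 HEK293T ER-beta-UAS-bla, 2% charcoal-stripped FBS; compounds + 1nM E2 16 hr 37C; CellTiter-Glo luminescence, 30 min RT.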

[8] = target: Estrogen receptor (Homo sapiens) (UniProt P03372); assay: qHTS assay to identify small molecule agonists of the estrogen receptor alpha (ER-alpha) signaling pathway in the presence of an antagonist (AID 1259383); note: nearly all actives have a fitted effect of over 15% in size; note: potency is the fitted concentration of half-maximal effect; for activation: top concentration of the series differs between compounds
In short: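 ER-alpha agonism measured under antagonist challenge: 10.0nM ICI-182,780 (final) plus compound, 15 concentrations, 22hr, VM7Luc4E2 ERE-luciferase cells. Read by luminescence.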

[9] = qHTS assay to identify small molecule agonists of the estrogen receptor alpha (ER-alpha) signaling pathway in the presence of an antagonist - cell viability counter screen (AID 1259386; active = well fitted curve in the direction sought with a large enough effect in the repeat runs; an effect the other way counts as inactive or inconclusive;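 note: cells exposed to compounds for 22 h at 37 °C before the viability read; nearly all actives have a fitted effect of over 30% in size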; note: potency is the fitted concentration of half-maximal effect)
In short: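 Steps: 5-day stripped-FBS culture; seed and incubate 24hr; add ICI-182,780 (10.0nM final); pin 15-point compound titration; incubate 22hr at 37C; add CellTiter-Fluor at 21hr; read fluorescence.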

[10] = target: Progesterone receptor (Homo sapiens) (UniProt P06401); assay: qHTS assay to identify small molecule agonists of the progesterone receptor (PR) signaling pathway (AID 1346784); note: nearly all actives have a fitted effect of over 30% in size; note: potency is the fitted concentration of half-maximal effect
In short: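 PR-UAS-bla HEK 293T cells carrying a UAS-driven beta-lactamase reporter were seeded in medium with 2% charcoal-stripped FBS, preincubated 6 hr at 37C, then exposed to compounds in DMSO for 16 hr; agonism was read by LiveBLAzer B/G FRET fluorescence.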

[11] = qHTS assay to identify small molecule agonists of the progesterone receptor (PR) signaling pathway - cell viability counter screen (AID 1346799); note: nearly all actives have a fitted effect of over 45% in size
In short: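 PR-UAS-bla HEK293T cells, 3,000 per well in medium with 2% charcoal-stripped FBS, were preincubated 6 hr at 37C, then exposed to compounds for 16 hr; viability was read as CellTiter-Glo luminescence after 30 min at room temperature.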

[12] = qHTS assay to identify small molecule antagonists of the TGF-beta/Smad signaling pathway - cell viability counter screen (AID 1346824; active = well fitted curve in the direction sought with a large enough effect in the repeat runs; an effect the other way counts as inactive or inconclusive; note: nearly all actives have a fitted effect of over 50% in size)
In short: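 Cytotoxicity counter-screen run in the same wells as the beta-lactamase Smad reporter read: CellTiter-Glo luminescence after 30 min at room temperature. HEK 293T SBE-bla cells had 5 hr compound exposure at 37 C with TGF-beta1 (0.25 ng/mL stock).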

[13] = qHTS assay to identify small molecule agonists of the TGF-beta/Smad signaling pathway - cell viability counter screen (AID 1346829; active = well fitted curve in the direction sought with a large enough effect in the repeat runs; an effect the other way counts as inactive or inconclusive; note: top concentration of the series differs between compounds; nearly all actives have a fitted effect of over 45% in size)
In short: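 Here the cytotoxicity of library compounds is measured in SBE-bla HEK 293T cells treated for 5 hr, using CellTiter-Glo added to wells already read for the beta-lactamase reporter.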

[14] = qHTS assay to identify small molecule agonists of the TGF-beta/Smad signaling pathway (AID 1346859; active = well fitted activation curve with a large enough effect in the signal ratio in the repeat runs, not every such curve was filed as active; the % refers to the signal ratio; note: series mostly up to about 77 µM)
In short: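 HEK 293T cells stably carrying a beta-lactamase reporter driven by the Smad binding element were seeded overnight, exposed to DMSO-dissolved compounds for 5 hr at 37 C, 5% CO2, then loaded with FRET substrate for 2 hr at room temperature.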

[15] = target: Thyrotropin-releasing hormone receptor (Homo sapiens) (UniProt P34981); assay: qHTS assay to identify small molecule antagonists of the thyrotropin-releasing hormone receptor (TRHR) signaling pathway (AID 1346877; active = well fitted inhibition curve with a large enough effect in the repeat runs, not every such curve was filed as active; note: series mostly up to about 51 µM)
In short: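 Human TRHR in HEK293 cells; inhibition of the intracellular calcium rise triggered by 1 nM TRH was followed by fluorescence over 3 min. Compounds were run at 15 concentrations, three replicates each.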

[16] = qHTS assay to identify small molecule agonists or antagonists of the thyroid stimulating hormone receptor (TSHR) signaling pathway - wild type cell line counter screen (AID 1259384)
In short: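 Counter screen in untransfected Hek293: compounds (15-point titration, triplicate) plus phosphodiesterase inhibitor Ro20-1724 added after 18 h plating; 30 min RT. Intracellular cAMP via competitive d2/cryptate immunoassay, 1 h incubation.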

[17] = target: Thyrotropin receptor (Homo sapiens) (UniProt P16473); assay: qHTS assay to identify small molecule antagonists of the thyroid stimulating hormone receptor (TSHR) signaling pathway (AID 1259385); note: nearly all actives have a fitted effect of over 20% in size
In short: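 Antagonist mode: compound-treated TSHR-expressing HEK293 cells were stimulated with 1.5 ng/mL TSH (final) in presence of Ro20-1724 for 30 min at RT. HTRF cAMP detection after 1 h; each compound tested at 15 concentrations, triplicate.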

[18] = qHTS assay to identify small molecule antagonists of the progesterone receptor (PR) signaling pathway - cell viability counter screen (AID 1346798; active = well fitted curve in the direction sought with a large enough effect in the repeat runs; an effect the other way counts as inactive or inconclusive; note: series mostly up to about 92 µM; nearly all actives have a fitted effect of over 50% in size)
In short: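 PR-UAS-bla HEK293T cells in medium with 2% charcoal-stripped FBS were treated with compounds plus R5020 for 16 hr at 37C. Cell viability was then read by CellTiter-Glo luminescence after 30 min at room temperature in the same wells.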

[19] = target: Androgen receptor (Homo sapiens) (UniProt P10275); assay: qHTS assay to identify small molecule agonists of the androgen receptor (AR) signaling pathway in the presence of an antagonist (AID 1259381); note: nearly all actives have a fitted effect of over 15% in size; note: potency is the fitted concentration of half-maximal effect
In short: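 AR antagonist background: nilutamide 3.0uM final. Cell line: MDA-kb2, MMTV-driven luciferase, responsive to both AR and GR. Exposure 16hr, 37C, no CO2; ONE-Glo luminescence.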

[20] = target: Progesterone receptor (Homo sapiens) (UniProt P06401); assay: qHTS assay to identify small molecule antagonists of the progesterone receptor (PR) signaling pathway (AID 1346795; active = well fitted inhibition curve with a large enough effect in the signal ratio in the repeat runs, not every such curve was filed as active; the % refers to the signal ratio)
In short: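 PR-UAS-bla HEK293T cells carrying a UAS-driven beta-lactamase reporter were plated in medium with 2% charcoal-stripped FBS and rested 6 hr at 37C. Compounds were added with 1 nM R5020 (final) for 16 hr, then FRET substrate loaded 2 hr at room temperature.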

Measured: Potency

Estrogen receptor (Homo sapiens), sequence (P03372 whole entry, looked up): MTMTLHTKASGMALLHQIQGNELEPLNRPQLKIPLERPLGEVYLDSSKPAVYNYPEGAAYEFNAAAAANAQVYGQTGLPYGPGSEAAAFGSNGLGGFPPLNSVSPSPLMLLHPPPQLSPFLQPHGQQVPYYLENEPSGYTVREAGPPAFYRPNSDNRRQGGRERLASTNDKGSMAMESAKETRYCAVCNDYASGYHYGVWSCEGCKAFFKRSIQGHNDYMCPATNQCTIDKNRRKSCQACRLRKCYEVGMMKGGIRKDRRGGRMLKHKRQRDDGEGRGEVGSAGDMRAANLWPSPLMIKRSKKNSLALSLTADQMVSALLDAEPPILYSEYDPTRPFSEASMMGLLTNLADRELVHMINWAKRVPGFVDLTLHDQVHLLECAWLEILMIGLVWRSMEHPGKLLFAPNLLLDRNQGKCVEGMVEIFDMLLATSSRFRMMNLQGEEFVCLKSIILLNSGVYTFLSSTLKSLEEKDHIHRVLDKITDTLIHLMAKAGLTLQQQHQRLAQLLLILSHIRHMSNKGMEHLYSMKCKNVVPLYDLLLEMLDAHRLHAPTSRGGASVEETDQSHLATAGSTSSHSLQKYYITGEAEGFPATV
Estrogen receptor beta (Homo sapiens), sequence (Q92731 whole entry, looked up): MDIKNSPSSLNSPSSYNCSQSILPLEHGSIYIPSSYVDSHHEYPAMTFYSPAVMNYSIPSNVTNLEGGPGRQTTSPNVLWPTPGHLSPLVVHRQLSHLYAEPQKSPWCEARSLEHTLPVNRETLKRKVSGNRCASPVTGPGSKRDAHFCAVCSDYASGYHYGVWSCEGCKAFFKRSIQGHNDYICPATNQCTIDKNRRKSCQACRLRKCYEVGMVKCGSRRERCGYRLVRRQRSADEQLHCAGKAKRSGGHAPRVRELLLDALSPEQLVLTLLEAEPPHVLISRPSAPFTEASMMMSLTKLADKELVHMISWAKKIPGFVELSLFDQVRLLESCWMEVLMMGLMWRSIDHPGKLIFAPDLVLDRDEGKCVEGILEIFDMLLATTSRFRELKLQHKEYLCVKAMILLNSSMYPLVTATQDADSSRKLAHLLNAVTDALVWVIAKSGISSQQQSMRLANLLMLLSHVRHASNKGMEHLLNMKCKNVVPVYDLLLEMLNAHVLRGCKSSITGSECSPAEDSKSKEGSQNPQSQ
Progesterone receptor (Homo sapiens), sequence (P06401 whole entry, looked up): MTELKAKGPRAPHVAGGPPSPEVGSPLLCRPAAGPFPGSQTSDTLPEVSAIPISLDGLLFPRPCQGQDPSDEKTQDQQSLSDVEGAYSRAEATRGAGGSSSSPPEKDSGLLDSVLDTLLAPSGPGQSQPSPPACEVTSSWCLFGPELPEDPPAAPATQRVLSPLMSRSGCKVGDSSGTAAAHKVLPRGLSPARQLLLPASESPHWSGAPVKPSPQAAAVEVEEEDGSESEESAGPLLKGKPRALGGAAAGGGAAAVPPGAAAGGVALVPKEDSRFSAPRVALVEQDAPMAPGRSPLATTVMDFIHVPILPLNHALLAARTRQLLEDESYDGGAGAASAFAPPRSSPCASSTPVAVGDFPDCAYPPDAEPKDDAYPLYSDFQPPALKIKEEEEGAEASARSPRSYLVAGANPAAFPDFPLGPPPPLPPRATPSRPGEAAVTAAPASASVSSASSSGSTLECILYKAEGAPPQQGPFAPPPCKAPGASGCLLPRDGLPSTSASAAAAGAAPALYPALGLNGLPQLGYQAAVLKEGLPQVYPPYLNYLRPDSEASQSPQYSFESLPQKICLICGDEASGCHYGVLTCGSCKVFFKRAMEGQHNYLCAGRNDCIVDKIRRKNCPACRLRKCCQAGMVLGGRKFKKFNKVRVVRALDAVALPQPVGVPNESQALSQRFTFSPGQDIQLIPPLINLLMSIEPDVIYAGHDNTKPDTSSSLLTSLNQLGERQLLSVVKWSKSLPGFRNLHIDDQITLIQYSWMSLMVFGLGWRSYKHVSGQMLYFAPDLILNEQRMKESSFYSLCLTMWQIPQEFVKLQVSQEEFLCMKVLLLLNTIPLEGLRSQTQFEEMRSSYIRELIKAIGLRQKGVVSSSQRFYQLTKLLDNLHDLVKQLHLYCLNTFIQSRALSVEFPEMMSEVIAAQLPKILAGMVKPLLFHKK
Androgen receptor (Homo sapiens), sequence (P10275 whole entry, looked up): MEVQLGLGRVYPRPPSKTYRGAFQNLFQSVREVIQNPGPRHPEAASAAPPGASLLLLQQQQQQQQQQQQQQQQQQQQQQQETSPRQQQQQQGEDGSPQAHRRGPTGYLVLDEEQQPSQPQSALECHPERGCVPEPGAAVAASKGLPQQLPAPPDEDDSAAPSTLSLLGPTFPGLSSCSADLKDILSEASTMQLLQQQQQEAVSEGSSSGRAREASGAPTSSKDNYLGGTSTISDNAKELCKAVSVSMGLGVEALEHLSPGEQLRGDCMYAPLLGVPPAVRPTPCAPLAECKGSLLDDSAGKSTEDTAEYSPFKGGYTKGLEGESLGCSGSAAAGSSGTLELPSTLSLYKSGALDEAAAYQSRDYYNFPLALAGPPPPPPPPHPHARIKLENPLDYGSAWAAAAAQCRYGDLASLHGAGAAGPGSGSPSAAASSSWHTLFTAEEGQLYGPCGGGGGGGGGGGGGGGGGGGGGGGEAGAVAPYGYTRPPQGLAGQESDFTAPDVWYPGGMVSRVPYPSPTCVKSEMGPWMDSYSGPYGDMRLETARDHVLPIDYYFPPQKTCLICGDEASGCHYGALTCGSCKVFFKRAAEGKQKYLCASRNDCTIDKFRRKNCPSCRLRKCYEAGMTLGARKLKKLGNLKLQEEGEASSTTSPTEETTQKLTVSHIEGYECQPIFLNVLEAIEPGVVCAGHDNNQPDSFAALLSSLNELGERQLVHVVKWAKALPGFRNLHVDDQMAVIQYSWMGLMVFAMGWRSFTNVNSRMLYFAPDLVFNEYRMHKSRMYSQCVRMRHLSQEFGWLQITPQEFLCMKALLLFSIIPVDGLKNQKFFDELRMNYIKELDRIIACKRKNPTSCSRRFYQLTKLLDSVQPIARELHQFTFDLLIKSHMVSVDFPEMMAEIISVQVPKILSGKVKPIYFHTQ
Thyrotropin receptor (Homo sapiens), sequence (P16473 whole entry, looked up): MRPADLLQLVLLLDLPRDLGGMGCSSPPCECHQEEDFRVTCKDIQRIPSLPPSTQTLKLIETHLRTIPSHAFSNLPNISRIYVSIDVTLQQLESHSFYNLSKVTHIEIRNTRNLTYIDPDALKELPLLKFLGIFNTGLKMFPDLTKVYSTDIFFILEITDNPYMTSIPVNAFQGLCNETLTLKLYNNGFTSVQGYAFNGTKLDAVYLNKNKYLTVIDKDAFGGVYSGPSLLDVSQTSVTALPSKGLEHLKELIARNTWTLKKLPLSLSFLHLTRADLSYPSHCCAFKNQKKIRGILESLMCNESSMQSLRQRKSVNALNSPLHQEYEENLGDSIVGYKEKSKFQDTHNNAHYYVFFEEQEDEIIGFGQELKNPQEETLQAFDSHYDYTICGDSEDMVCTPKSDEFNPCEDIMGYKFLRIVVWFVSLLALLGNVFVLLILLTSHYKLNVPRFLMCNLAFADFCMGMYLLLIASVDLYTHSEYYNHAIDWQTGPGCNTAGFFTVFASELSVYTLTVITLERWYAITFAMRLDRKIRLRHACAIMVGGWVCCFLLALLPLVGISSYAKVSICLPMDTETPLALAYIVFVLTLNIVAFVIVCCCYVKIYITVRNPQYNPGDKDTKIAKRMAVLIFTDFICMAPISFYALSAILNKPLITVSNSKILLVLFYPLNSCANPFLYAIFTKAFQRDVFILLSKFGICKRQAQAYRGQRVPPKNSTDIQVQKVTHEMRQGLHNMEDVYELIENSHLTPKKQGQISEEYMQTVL
Thyrotropin-releasing hormone receptor (Homo sapiens), sequence (P34981 whole entry, looked up): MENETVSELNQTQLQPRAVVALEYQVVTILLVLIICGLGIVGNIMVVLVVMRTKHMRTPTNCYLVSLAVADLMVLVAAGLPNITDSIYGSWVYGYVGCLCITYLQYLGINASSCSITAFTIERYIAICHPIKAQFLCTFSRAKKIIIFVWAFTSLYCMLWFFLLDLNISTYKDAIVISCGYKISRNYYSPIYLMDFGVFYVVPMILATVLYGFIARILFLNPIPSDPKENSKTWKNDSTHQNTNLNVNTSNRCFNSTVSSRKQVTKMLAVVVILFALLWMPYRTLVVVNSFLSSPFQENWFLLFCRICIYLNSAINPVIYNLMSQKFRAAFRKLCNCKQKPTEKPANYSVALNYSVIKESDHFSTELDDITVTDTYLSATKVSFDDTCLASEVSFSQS

CC(=O)NS(=O)(=O)c1ccc(N)cc1
inactive: [1] | [2] | [3] | [4] | [5] | [6] | [7] | [8] | [9] | [10] | [11] | [12] | [13] | [14] | [15]

Nc1ccc(O)c(C(=O)O)c1
active: [9] 48.1 µM and 54.5 µM
inactive: [1] | [2] | [3] | [4] | [5] | [6] | [7] | [8] | [16] | [17] | [10] | [18] | [11] | [12] | [13] | [15]

Cc1ccc(C)c(OCCCC(C)(C)C(=O)O)c1
inactive: [1] | [2] | [3] | [4] | [5] | [6] | [19] | [7] | [8] | [16] | [17] | [9] | [10] | [11] | [12]

CC1(C)[C@@H]2CC[C@@]1(C)C(=O)C2
inactive: [1] | [2] | [3] | [4] | [5] | [6] | [7] | [8] | [16] | [17] | [9] | [10] | [11] | [12] | [13] | [14] | [15]

NS(=O)(=O)c1cc(C(=O)O)c(NCc2ccco2)cc1Cl
inactive: [1] | [2] | [5] | [6] | [7] | [8] | [16] | [17] | [9] | [10] | [11] | [12] | [15]

O=C1NC(=O)c2ccccc21
inactive: [1] | [2] | [5] | [6] | [7] | [16] | [17] | [9] | [10] | [20] | [11] | [12]

O=NO
inactive: [1] | [2] | [5] | [6] | [7] | [16] | [17] | [9] | [11] | [12]

O=S(=O)(O)NC1CCCCC1
4.12 µM (active) and inactive: [10]
inactive: [1] | [2] | [5] | [6] | [7] | [16] | [17] | [9] | [18] | [11] | [12]

OCCc1ccccc1
inactive: [1] | [2] | [5] | [6] | [7] | [16] | [17] | [9] | [10] | [20] | [18] | [11] | [12] | [13] | [15]

CC(=O)OCC(COC(C)=O)OC(C)=O
inactive: [1] | [2] | [3] | [4] | [5] | [6] | [7] | [16] | [17] | [9] | [10] | [11] | [12] | [13] | [15]

O=S(=O)(O)c1ccc2cc(O)ccc2c1
inactive: [1] | [2] | [5] | [6] | [7] | [9] | [10] | [20] | [18] | [11] | [12] | [13] | [14] | [15]

Cn1c(=O)c2[nH]cnc2n(C)c1=O
inactive: [1] | [2] | [5] | [6] | [7] | [8] | [16] | [17] | [9] | [10] | [20] | [11] | [12] | [15]

O=C(O)c1cccc([N+](=O)[O-])c1
inactive: [1] | [2] | [3] | [4] | [5] | [6] | [7] | [9] | [10] | [18] | [11] | [12] | [15]

CC(O)C(=O)O (stereo unspecified)
inactive: [1] | [2] | [5] | [6] | [7] | [8] | [16] | [17] | [9] | [10] | [20] | [11] | [12] | [14] | [15]

CCCCCCCCCCCCCCCC(=O)O
inactive: [1] | [2] | [3] | [4] | [5] | [6] | [7] | [16] | [17] | [9] | [10] | [11] | [12] | [13] | [15]

CCCCC(CC)COC(=O)/C=C/c1ccc(OC)cc1 (stereo unspecified)
inactive: [1] | [2] | [5] | [6] | [19] | [7] | [8] | [16] | [17] | [9] | [10] | [11] | [12] | [14] | [15]

O=C(c1ccccc1)c1ccccc1
inactive: [1] | [2] | [5] | [6] | [19] | [7] | [9] | [10] | [11] | [13]

Oc1ccc(/C=C/c2cc(O)cc(O)c2)cc1
inactive: [1] | [5] | [6] | [7] | [16] | [17] | [9] | [18] | [11] | [12] | [15]
active: [2] 9.78 µM and 17.2 µM | [19] 1950 nM | [8] 4.37 µM and 8.63 µM and 13.3 µM

O=C(O)CCC(=O)O
inactive: [1] | [2] | [5] | [6] | [7] | [8] | [16] | [17] | [9] | [10] | [18] | [11] | [12] | [14] | [15]
